The results in this text go back to PubChem BioAssay (Tox21).

The structures appear in SMILES notation. Where “and” joins values, the source holds several entries; their conditions need not be identical. Equal entries are not always repeated. Inconclusive results are not listed. The source holds several records for some structures; these can differ, active in one and inactive in another. Calls of active or inactive are those of the source. Unless noted, calls come from the whole dose curve; as a rule, active = well fitted curve in the direction sought with a large enough effect in the repeat runs; inconclusive = weak or mixed curves; inactive = no such curve, though single readings can be large; an effect the other way counts as inactive or inconclusive.

A short description of assay [1]: qHTS assay to identify small molecule antagonists of the retinoid-related orphan receptor gamma (ROR-gamma) signaling pathway - cell viability counter screen (AID 1159520). For activity, negative = cytotoxicity: % is set by controls: 0 for no effect and ±100 for the full control effect. Note: nearly all actives have a fitted effect of over 50% in size. Note: potency is the fitted concentration of half-maximal effect. The method, boiled down:
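Cytotoxicity was read from cellular ATP (CellTiter-Glo luminescence) after 16 hr at 37 C with 1 uM doxycycline induction. The inducer was added 2 hr after compound transfer to Tet-on ROR gamma CHO cells.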
In general terms: Quantitative high-throughput screening tests each substance at several concentrations.

For assay [2], the target named is Nuclear receptor ROR-gamma (Homo sapiens) (UniProt P51449). The assay is described as follows: qHTS assay to identify small molecule antagonists of the retinoid-related orphan receptor gamma (ROR-gamma) signaling pathway (AID 1159521; note: nearly all actives have a fitted effect of over 50% in size; note: potency is the fitted concentration of half-maximal effect). A digest of the protocol: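 Cells were plated, rested 4 h at 37 C, exposed to compounds for 2 h, then given 1 uM final doxycycline hyclate to induce RORγ expression. After 16 h, ONE-Glo luminescence from the ROR response element reporter was measured.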

A short description of assay [3]: qHTS assay to identify small molecule agonists of the AP-1 signaling pathway - cell viability counter screen (AID 1159525; calls by dose curve; note: nearly all actives have a fitted effect of over 55% in size; note: potency is the fitted concentration of half-maximal effect). The method, boiled down:
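Intracellular ATP by Cell Titer Glo luminescence (30 min, RT) in the same ME-180 AP-1-bla wells after the 5 h compound exposure at 37 °C. Normalised to tetra n-octyl ammonium bromide and DMSO controls.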

Assay [4] in a line: qHTS assay to identify small molecule agonists of the AP-1 signaling pathway (AID 1159526; calls by dose curve; note: % is set by controls: 0 for no effect and ±100 for the full control effect).
The target in assay [5] is Retinoic acid receptor RXR-alpha (Homo sapiens) (UniProt P19793). The assay is described as follows: qHTS assay to identify small molecule agonists of the RXR signaling pathway (AID 1159527; calls by dose curve; note: % is set by controls: 0 for no effect and ±100 for the full control effect; nearly all actives have a fitted effect of over 35% in size). A digest of the protocol:
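Cells plated at 2,000/well, rested 5 hr at 37 C, pin-dosed with DMSO compound solutions, incubated 16 hr, then loaded with B/G FRET substrate for 2 hr at RT before dual-emission fluorescence reading.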

Assay [6] can be described thus: qHTS assay to identify small molecule antagonists of the retinoid acid receptor (RAR) signaling pathway - cell viability counter screen (AID 1159551). Note: % is set by controls: 0 for no effect and ±100 for the full control effect; nearly all actives have a fitted effect of over 35% in size. The method, boiled down:
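C3RL4 RARE-luciferase line; cpds + retinol 1 uM final, 6 h, 37 C/5% CO2; CellTiter-Glo ATP luminescence, 30 min RT.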

Assay [7] in a line: qHTS assay to identify small molecule antagonists of the retinoic acid receptor (RAR) signaling pathway (AID 1159552; note: nearly all actives have a fitted effect of over 50% in size; note: potency is the fitted concentration of half-maximal effect). A digest of the protocol:
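Retinol at 1 uM final stimulated RARE-luciferase expression in C3RL4 cells exposed to test compounds for 6 hr at 37 C. Reduced luminescence, read 30 min after detection reagent, indicated pathway antagonism.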

The nature of assay [8]: qHTS assay to identify small molecule antagonists of the estrogen related receptor (ERR) signaling pathway from Tox21 library - cell viability counter screen (AID 1224834). Note: nearly all actives have a fitted effect of over 30% in size. Note: potency is the fitted concentration of half-maximal effect. A digest of the protocol:
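Multiplexed viability counter screen in ERR cells: 17.5 h compound exposure at 37 C, CellTiter-Fluor added, 30 min at 37 C/5% CO2, fluorescence read.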

A short description of assay [9]: qHTS assay to identify small molecule agonists of the RXR signaling pathway - cell viability counter screen (AID 1159529).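 Note: HEK 293T cells carrying an RXR-alpha UAS beta-lactamase reporter; series mostly up to about 77 µM; % is set by controls: 0 for no effect and ±100 for the full control effect; nearly all actives have a fitted effect of over 50% in size.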 A digest of the protocol: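 Steps: seed RXR-alpha-UAS-bla HEK 293T cells in assay medium containing 2% charcoal-stripped FBS; incubate 5 hr; add compounds in DMSO; incubate 16 hr at 37 C; after the bla read, add CellTiter-Glo and read luminescence at 30 min.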

Assay [10] is described as follows: qHTS assay to identify small molecule agonists of the vitamin D receptor (VDR) signaling pathway - cell viability counter screen (AID 743224). A digest of the protocol:
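Cytotoxicity counter screen: VDR-bla cells, 16 h compound exposure at 37C, 5% CO2; CellTiter-Glo luminescence, 30 min RT, same wells as bla read.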

The nature of assay [11]: qHTS assay to identify small molecule antagonists of the vitamin D receptor (VDR) signaling pathway - cell viability counter screen (AID 743225). A digest of the protocol: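 HEK293T VDR-bla; cpd + 1a,25-(OH)2D3 3 nM final, 16 h 37C/5% CO2; B/G FRET substrate 2 h RT; then CellTiter-Glo 30 min RT, luminescence.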
Assay [12] in a line: qHTS assay to identify small molecule agonists of the retinoic acid receptor (RAR) signaling pathway (AID 1159553). Note: potency is the fitted concentration of half-maximal effect. The method, boiled down: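 RARE-luc C3RL4 cells; overnight attachment 37 C/5% CO2; compound (DMSO) 6 hr; luciferase reagent, 30 min RT; luminescence read-out.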
The nature of assay [13]: qHTS assay to identify small molecule agonists of the estrogen related receptor (ERR) signaling pathway (AID 1224820). Note: % is set by controls: 0 for no effect and ±100 for the full control effect. The method, boiled down:
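Luminescence readout (One-Glo, 30 min RT) from NTP-supplied ERR cell line exposed to compounds for 18 h at 37 C. Cells seeded 2,000 per well and pre-incubated 6 h before pin-tool compound transfer.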

Assay [14] concerns estrogen-related receptor alpha (ERRalpha) with PGC-1alpha coactivator, human. Kind of assay: qHTS assay to identify small molecule antagonists of the estrogen related receptor signaling pathway with the pleiotropic PPARgamma coactivator (PGC) (AID 1224821; calls by dose curve). The method, boiled down:
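PGC/ERR reporter cells; 6 h pre-incubation 37 C/5% CO2; pin-tool compound in DMSO, 18 h 37 C; One-Glo added, 30 min RT; luminescence read. qHTS antagonist mode.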

Assay [15] in a line: qHTS assay to identify small molecule antagonists of the estrogen related receptor signaling pathway with the pleiotropic PPARgamma coactivator (PGC) cell viability counter screen (AID 1224822; note: potency is the fitted concentration of half-maximal effect). A digest of the protocol:
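Fluorescence read-out of CellTiter-Fluor after 30 min at 37 C; PGC/ERR cells, 2,000 per well, had been exposed to DMSO-dissolved compounds for 17.5 h following a 6 h pre-incubation.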

Assay [16] in a line: qHTS assay to identify small molecule agonists of the estrogen related receptor signaling pathway with the pleiotropic PPARgamma coactivator (PGC) (AID 1224823). Note: % is set by controls: 0 for no effect and ±100 for the full control effect. The method, boiled down:
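Luminescence readout (One-Glo, 30 min RT) from PGC/ERR cell line treated 18 h at 37 C with pin-tool-delivered DMSO compound solutions; cells plated 6 h before dosing. Quantitative HTS format.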

Sequence of Retinoic acid receptor RXR-alpha (Homo sapiens) (P19793 whole entry, looked up): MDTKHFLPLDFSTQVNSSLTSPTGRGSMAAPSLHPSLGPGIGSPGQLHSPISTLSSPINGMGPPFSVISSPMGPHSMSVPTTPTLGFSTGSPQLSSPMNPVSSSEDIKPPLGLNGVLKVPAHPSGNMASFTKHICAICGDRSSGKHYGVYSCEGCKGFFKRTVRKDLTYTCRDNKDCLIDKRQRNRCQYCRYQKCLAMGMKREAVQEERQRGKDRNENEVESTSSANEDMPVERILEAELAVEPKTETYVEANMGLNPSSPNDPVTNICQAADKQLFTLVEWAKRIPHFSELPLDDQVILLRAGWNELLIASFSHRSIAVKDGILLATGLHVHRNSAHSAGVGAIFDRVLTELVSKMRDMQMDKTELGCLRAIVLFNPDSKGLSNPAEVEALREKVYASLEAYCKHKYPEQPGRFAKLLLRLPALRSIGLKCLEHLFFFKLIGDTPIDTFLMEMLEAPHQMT

With `CC(C)=CC1CC(C)CCO1` (stereo not drawn), the Potency entry in assay [1], in [2], in [3], in [4], in [5] and in assay [6] was “inactive” each time. Also, in assay [7], the Potency entry was “inactive”.

For the molecule `CCc1c(C(=O)O)c(=O)cnn1-c1ccc(Cl)cc1`, the Potency result in assay [1], in assay [2], in assay [3], in assay [4], in assay [5] and in [6] was “inactive” in each case. The Potency result in [7] and in assay [8] was “inactive” throughout.

Regarding `COc1ccc(C#N)cc1`, the Potency result in [1], in [2], in assay [3], in assay [4], in assay [5] and in assay [6] was “inactive” throughout. Also, the Potency result in [7] and in assay [8] was “inactive” throughout.

With `CC(=O)O[C@@H]1C[C@@H]2CC[C@@]1(C)C2(C)C`, the Potency result in assay [1], in [2], in [4], in assay [5], in [6] and in assay [7] was “inactive” each time. Moreover, in assay [8], the Potency result was “inactive”.

On to `CC(C)c1ccccc1N`, for which the Potency result in assay [1], in assay [2], in [4], in assay [5], in assay [9] and in [6] was “inactive” throughout. Also, the Potency entry in [7] is “inactive”.

Take `CN1CN(C)CN(C)C1`: the Potency result in [1], in assay [2], in assay [4], in assay [5], in assay [9] and in [6] was “inactive” each time. For the same molecule, in [7], the Potency entry is “inactive”.

As to `C/C=C/c1ccc(OC)c(OC)c1`, the Potency result in [1], in [2], in assay [3], in assay [4], in assay [5] and in assay [6] was “inactive” each time. Moreover, in assay [8], the Potency entry was “inactive”.

As for `C=CC(=C)CC/C=C(\C)CCC=C(C)C`, the activity, negative = cytotoxicity in assay [1] is 3.07% [at 19 µM] (inactive). Further, the activity change, negative = inhibition in assay [2] is 0.326% [at 19 µM] (inactive). Moreover, the viability change, negative = cytotoxic was 2.62% [at 15.8 µM] (inactive) in [3] and 0.736% [at 19 µM] (inactive) in assay [8]. Besides, the activation in assay [4] is -1.16% [at 15.8 µM] (inactive); in [5], -18.2% [at 15.8 µM] (inactive). The activity change, negative = cytotoxicity in assay [6] was -0.128% [at 19 µM] (inactive).

Take `CCN(CC)c1cccc(C)c1`: the Potency result in assay [1], in assay [2], in assay [4], in [5], in assay [9] and in assay [6] was “inactive” in each case. Besides, the Potency entry in assay [7] and in assay [8] was “inactive” throughout.

With `CCCCCCCCCCCCCCCCCO`, the activity, negative = cytotoxicity in assay [1] was -0.0509% [at 19 µM] (inactive). Also, in assay [2], the activity change, negative = inhibition is -0.415% [at 19 µM] (inactive). Further, the viability change, negative = cytotoxic was -0.925% [at 15.8 µM] (inactive) in [3] and 0.981% [at 19 µM] (inactive) in assay [8]. The activation in assay [4] was -5.53% [at 15.8 µM] (inactive); in assay [5], 2.15% [at 15.8 µM] (inactive). Moreover, the activity change, negative = cytotoxicity in [6] is 0.141% [at 19 µM] (inactive). In assay [7], the activity, negative = inhibition is -5.96% [at 19 µM] (inactive).

Consider `O=S(O)O`, for which, in [1], the activity, negative = cytotoxicity was 14% [at 19 µM] (inactive). For the same molecule, the activity change, negative = inhibition in assay [2] is 7.25% [at 19 µM] (inactive). Further, the values for the activation in assay [4] and in assay [5] were 2.22% [at 15.8 µM] (inactive) and -2.24% [at 15.8 µM] (inactive), respectively. The activity change, negative = cytotoxicity in [9] is -0.924% [at 15.8 µM] (inactive); in assay [6], -0.573% [at 19 µM] (inactive). Further, the activity, negative = inhibition in assay [7] was 5.26% [at 19 µM] (inactive). Besides, the viability change, negative = cytotoxic in assay [8] is 0.472% [at 19 µM] (inactive).

For the molecule `CC1=C(/C=C/C(C)=C/C=C/C(C)=C/C(=O)Nc2ccc(O)cc2)C(C)(C)CCC1`, the Potency in assay [10] is 14.2 µM (active) and 10.6 µM (active); in [11] it was 14.2 µM (active) and 10.7 µM (active); in assay [1], 31.4 µM (active) and 13.3 µM (active); in assay [2], 19.8 µM (active) and 8.41 µM (active); in [3], 44.8 µM (active); in assay [7], “inactive and 29.8 µM (active)”. Besides, the Potency in assay [12] was 4.98 µM (active) and 2.66 µM (active); in assay [15], 13.9 µM (active); in assay [8], 28 µM (active) and 23.7 µM (active). Besides, the molecule was called inactive in [13], in assay [14] and in assay [16].

On to `C[C@H]1O[C@@H](O[C@H]2[C@@H](O)C[C@H](O[C@H]3[C@@H](O)C[C@H](O[C@H]4CC[C@@]5(C)[C@H](CC[C@@H]6[C@@H]5C[C@@H](O)[C@]5(C)[C@@H](C7=CC(=O)OC7)CC[C@]65O)C4)O[C@@H]3C)O[C@@H]2C)C[C@H](O)[C@@H]1O`, for which the Potency in [10] was 17.4 nM (active); in assay [11], 21.9 nM (active) and 13.6 nM (active); in [1], 30.7 µM (active) and inactive; in [2], 4.33 µM (active) and 8.54 µM (active); in [8], 86.4 nM (active) and 95.8 nM (active). Also, the Potency entry in [4], in assay [6], in [7] and in [12] was “inactive” in each case.
